Measurements as given in PubChem BioAssay (NCATS).
Records with an inconclusive call do not appear. Where a call stands in place of a potency, no number is given. The source made the active and inactive calls. Unless noted, calls follow the shape of the dose curve; as a rule, active = well fitted curve in the direction sought with a large enough effect; inconclusive = small, poorly fitted or top-dose-only effect, or another doubt; inactive = no such curve, though single readings can be large; an effect the other way counts as inactive or inconclusive.

Assays:
[1] = molecular target: Glutathione peroxidase 1 (Homo sapiens) (UniProt P07203); test: Primary qHTS Assay for Inhibitors of Recombinant Selenoprotein Glutathione Peroxidase 1 (GPX1) (AID 1845191); settings: recombinant GPX1, GR-coupled NADPH fluorescence, 15 min; series mostly up to 48.8 µM; also: nearly all actives have a fitted effect of over 65% in size
Glutathione peroxidase 1 (Homo sapiens), sequence (P07203 whole entry, looked up): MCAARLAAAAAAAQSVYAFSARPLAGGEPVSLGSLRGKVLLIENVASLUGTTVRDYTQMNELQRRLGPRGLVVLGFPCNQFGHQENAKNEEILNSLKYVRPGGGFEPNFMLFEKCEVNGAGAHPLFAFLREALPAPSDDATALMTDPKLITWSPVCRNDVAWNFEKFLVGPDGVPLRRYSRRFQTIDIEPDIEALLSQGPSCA
Method in brief: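 GPX1 10 nM, GR 100 nM, GSH 1 mM, NADPH 0.5 mM, CHP 0.5 mM (final). 30-min cpd preincubation, RT. Ex340/Em450 read t=0, t=15 min.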

[2] = molecular target: Phospholipid hydroperoxide glutathione peroxidase GPX4 (Homo sapiens) (UniProt P36969); test: Primary qHTS Assay for Inhibitors of Recombinant Selenoprotein Glutathione Peroxidase 4 (GPX4) (AID 1845192); settings: recombinant GPX4, GR-coupled NADPH fluorescence, 15 min; series mostly up to 50 µM; also: nearly all actives have a fitted effect of over 65% in size
Phospholipid hydroperoxide glutathione peroxidase GPX4 (Homo sapiens), sequence (P36969 whole entry, looked up): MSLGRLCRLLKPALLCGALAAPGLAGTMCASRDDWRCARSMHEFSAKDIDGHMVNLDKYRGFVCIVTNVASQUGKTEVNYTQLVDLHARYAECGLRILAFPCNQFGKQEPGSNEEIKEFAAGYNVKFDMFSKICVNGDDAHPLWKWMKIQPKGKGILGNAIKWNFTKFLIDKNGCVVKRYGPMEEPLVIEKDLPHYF
Method in brief: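 qHTS, GR-coupled: GPX4 200 nM + cpd 30 min RT → GSH 1 mM, NADPH 0.5 mM, GR 100 nM → CHP 0.5 mM start; fluor 340/450 at t0 and t15 min; no-enzyme wells as control.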

[3] = molecular target: Luciferin 4-monooxygenase (Photinus pyralis) (UniProt P08659); test: Primary firefly luciferase (FLuc) qHTS assay for identification of artifact compounds. (AID 1845220); settings: purified firefly luciferase, luminescence, 5 min; series mostly up to 54.1 µM; also: nearly all actives have a fitted effect of over 60% in size
Method in brief: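 qHTS, 15 min compound preincubation with substrate (10 uM luciferin, 10 uM ATP) at RT, then 10 nM FLuc; 5 min; luminescence; % inhibition vs no-enzyme/DMSO controls, 4-parameter Hill fit.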

[4] = Primary fluorescence-based thiol-reactive (MSTI) qHTS assay for identification of artifact compounds. (AID 1845221); settings: MSTI thiol-reactivity probe, 1 h; series mostly up to 53.8 µM; also: nearly all actives have a fitted effect of over 65% in size; also: potency is read from the fitted curve at half-maximal effect
Method in brief: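 Thiol-reactive compounds detected by quenching of 4 uM MSTI fluorescence (525/598 nm) after 1 h room-temperature dark incubation in PBS pH 7.4, 2% DMSO. qHTS titration; percent inhibition Hill-fitted against Acetyl-MSTI/MSTI controls.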

[5] = tested on: Nanoluciferase (engineered Oplophorus gracilirostris luciferase); test: Primary Nanoluciferase (NLuc) qHTS assay for identification of artifact compounds. (AID 1845222); settings: NLuc-conditioned medium, Nano-Glo luminescence, 5 min; series mostly up to 54.1 µM
Method in brief: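 Luminescence read-out of secreted NLuc in S16 cell conditioned medium (1:55); compounds tested with 15 min RT preincubation, then Nano-Glo substrate 1:100, 5 min. % inhibition vs no-enzyme and DMSO controls, 4-parameter Hill fit.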

[6] = Primary redox qHTS assay for identification of artifact compounds. (AID 1845223); settings: Amplex Red/HRP redox cycling with DTT, fluorescence; series mostly up to 53.8 µM
Method in brief: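 Redox-cycling detection via DTT (250 uM final) oxidation coupled to Amplex Red (25 uM)/HRP (250 mU/mL) in HBSS. 15 min preincubation plus 30 min after DTT, room temperature. Ex/Em 525/598 nm; 4-parameter Hill fit against DMSO and 10 uM DA3003.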

[7] = qHTS drug screen for cell cycle checkpoint inhibitors in PARPi-resistant BRCA-mutant ovarian cancer cell lines. (AID 1963452; calls by dose curve; also: potency is read from the fitted curve at half-maximal effect); settings: PEO1/OlaR viability, CellTiter-Glo luminescence, 96 h; for Z-AUC: stronger effect = lower value
Method in brief: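 PEO1, PEO4 and PEO1/OlaR ovarian cancer cells, 600 per well, exposed 96 h at 37C to a dilution series. Viability read by CellTiter-Glo luminescence, normalized to DMSO and empty wells; activity summarized as Z-AUC.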

[8] = measured here: PEO1 parental Z-AUC

Compound	Potency [1]	Potency [2]	Potency [3]	Potency [4]	Potency [5]	Potency [6]	Z-AUC [7]	Z-AUC [7, 8]	Z-AUC ([7]; measured here: PEO4 Z-AUC)	Potency [7]
FC(F)(F)c1ccc(Nc2nc(-c3c(C(F)(F)F)nc4ccccn34)cs2)cc1	inactive	inactive	inactive	inactive	inactive	inactive	-2.12 (inactive)	-1.08	-1.77	–
Cc1[nH]nc(C(F)(F)F)c1Cc1sc2c(c1C(=O)N1C[C@](C)(O)CO1)c(=O)n(C)c(=O)n2C(C)C	inactive	inactive	inactive	inactive	inactive	inactive	0.988 (inactive)	0.611	0.623	–
COc1cc(OC)c(/C=C/S(=O)(=O)Cc2ccc(OC)c(NCC(=O)O)c2)c(OC)c1	inactive	inactive	inactive	3360 nM (active)	inactive	inactive	–	-2.09	-1.96	19.5 nM (active)
Cc1cccc(Oc2cnc(=O)[nH]c2)c1	inactive	inactive	inactive	inactive	inactive	inactive	-0.692 (inactive)	-0.81	-0.687	–
CCOc1cc2ncc(C#N)c(Nc3ccc(F)c(Cl)c3)c2cc1NC(=O)/C=C/CN(C)C	inactive	inactive	inactive	inactive	inactive	inactive	-0.44 (inactive)	-0.362	-0.838	–
COc1ncc(Nc2ncc([C@H](C)N3CCN(S(C)(=O)=O)CC3)cc2-c2nc(C)nc(N)n2)cc1F	inactive	inactive	inactive	inactive	inactive	inactive	-0.261 (inactive)	-0.0225	-0.164	–
COC(=O)N(C)c1c(N)nc(-c2nn(Cc3ccccc3F)c3ncccc23)nc1N	inactive	inactive	inactive	inactive	inactive	inactive	0.294 (inactive)	0.888	0.894	–
CCCCNc1ncc2c(-c3ccc(F)cc3)nn(CC3CCC(N)CC3)c2n1 (stereo not drawn)	inactive	inactive	inactive	inactive	inactive	inactive	-1.02 (inactive)	-0.901	-1.35	–
CCS(=O)(=O)N1CCN(c2ccc(Nc3ncc(C(N)=O)c(NC4CC4)n3)cc2)CC1	inactive	inactive	inactive	2990 nM (active)	inactive	inactive	0.319 (inactive)	-0.223	-0.0452	–
C[C@@H]1CCN(C(=O)N2CCCC2)C[C@@H]1N(C)c1ncnc2[nH]ccc12	inactive	inactive	inactive	inactive	inactive	inactive	-0.093 (inactive)	0.799	1.07	–
COc1ccc(C(=O)C2CCN(CC(=O)N(Cc3nc4c(c(=O)[nH]3)COCC4)CC3CC3)CC2)cc1	inactive	inactive	inactive	inactive	inactive	inactive	-0.974 (inactive)	-0.643	-0.695	–
COc1ccc(N(C)c2nc(C)nc3ccccc23)cc1	inactive	inactive	inactive	inactive	inactive	inactive	–	-2.78	-2.81	3.9 nM (active)
CN(C)C/C=C/C(=O)Nc1cccc(C(=O)Nc2cccc(Nc3ncc(Cl)c(-c4c[nH]c5ccccc45)n3)c2)c1	inactive	inactive	inactive	inactive	inactive	inactive	-1.57 (inactive)	-1.76	-1.32	–
CC[C@@](C)(Nc1ccnc(-c2c[nH]c3ncccc23)n1)C(=O)NCC(F)(F)F	inactive	inactive	inactive	inactive	inactive	inactive	-1.18 (inactive)	-0.201	-0.4	–
CCOc1cc(C(=O)N2CCC(N3CCN(C)CC3)CC2)ccc1Nc1ncc2c(n1)N(C1CCCC1)c1ccccc1C(=O)N2C	inactive	inactive	inactive	inactive	inactive	inactive	-1.32 (inactive)	0.31	-0.487	–
CC#CC(=O)N1CCC[C@H]1c1nc(-c2ccc(C(=O)Nc3ccccn3)cc2)c2c(N)nccn12	inactive	inactive	inactive	inactive	inactive	inactive	-0.264 (inactive)	0.632	0.342	–
Clc1cc2c(NC3CCCC3)nnc(-c3ccncc3)c2cc1Cl	inactive	inactive	inactive	inactive	inactive	inactive	-0.0819 (inactive)	0.551	0.556	–
